HP1b binding inh: blocks HP1-beta chromodomain binding to methylated histone tails | Potency, µM (titrated, usually from 114 µM), for inactives: top-dose activity change, negative = inhibition, hits mostly inhibitors | AlphaScreen HP1-beta / biotin-H3K9me3 peptide binding | P83916 | actives 0.56% (n = 390,000); also: potency is read from the fitted curve at half-maximal effect; nearly all actives have a fitted effect of over 70% in size
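AlphaScreen: HP1-beta (50 nM) preformed 30 min with biotin-H3(1-18)K9me3 peptide (50 nM) in PBS pH 7.4, 0.01% Tween-20. Compound added for 30 min at RT, then streptavidin donor/nickel chelate acceptor beads (10 ug/mL) for 30 min.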
BAZ2B inh: blocks human BAZ2B; Q9UIF8; AlphaScreen BAZ2B-H3K14Ac peptide displacement; Potency, µM (top dose mostly 114 µM), without a hit: at the highest dose activity change, negative = inhibition, actives largely listed as inhibitors; actives 4.4% (n = 360,000); AID 504333; also: potency is read from the fitted curve at half-maximal effect; % is scaled to controls: 0 for no effect and ±100 for the full control effect; nearly all actives have a fitted effect of over 60% in size
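In this displacement format the biotinylated H3(5-23) peptide acetylated at Lys14 serves as ligand at 50 nM, with BAZ2B at 50 nM in PBS pH 7.4 containing 0.01% Tween-20. Donor and acceptor beads are 10 ug/mL final.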
CtBP-E1A blk: blocks the CtBP interaction with E1A | AlphaScreen GST-E1A/His-CtBP binding, 1536-well; hits give low values | activity change, % (test concentration not listed) | actives 0.49% (n = 340,000); in the data active = activity change below about -65%; inconclusive = mostly about -30% to -63%; also: % is scaled to controls: 0 for no effect and ±100 for the full control effect
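Steps: dispense buffer (Tris pH 8.0, NaCl 300 mM, TCEP 1 mM, BSA, Tween 20); add 5X protein mix (GST-E1A, His-CtBP, 125 nM each); pin 23 nL compound; 2 h at 37 °C, dark; add 5X beads (50 ug/mL); 1 h; read.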
JMJD2A Tudor: inhibitors of human JMJD2A Tudor domain. O75164. AlphaScreen JMJD2A-Tudor / H3K4me3 peptide binding. Potency, µM (doses to about 114 µM), inactives show at the top dose activity change, negative = inhibition, hits mostly inhibitors. actives 4.4% (n = 390,000); also: potency is read from the fitted curve at half-maximal effect; % is scaled to controls: 0 for no effect and ±100 for the full control effect; nearly all actives have a fitted effect of over 50% in size
Target sequence (O75164 whole entry, looked up, the tested form may be a part): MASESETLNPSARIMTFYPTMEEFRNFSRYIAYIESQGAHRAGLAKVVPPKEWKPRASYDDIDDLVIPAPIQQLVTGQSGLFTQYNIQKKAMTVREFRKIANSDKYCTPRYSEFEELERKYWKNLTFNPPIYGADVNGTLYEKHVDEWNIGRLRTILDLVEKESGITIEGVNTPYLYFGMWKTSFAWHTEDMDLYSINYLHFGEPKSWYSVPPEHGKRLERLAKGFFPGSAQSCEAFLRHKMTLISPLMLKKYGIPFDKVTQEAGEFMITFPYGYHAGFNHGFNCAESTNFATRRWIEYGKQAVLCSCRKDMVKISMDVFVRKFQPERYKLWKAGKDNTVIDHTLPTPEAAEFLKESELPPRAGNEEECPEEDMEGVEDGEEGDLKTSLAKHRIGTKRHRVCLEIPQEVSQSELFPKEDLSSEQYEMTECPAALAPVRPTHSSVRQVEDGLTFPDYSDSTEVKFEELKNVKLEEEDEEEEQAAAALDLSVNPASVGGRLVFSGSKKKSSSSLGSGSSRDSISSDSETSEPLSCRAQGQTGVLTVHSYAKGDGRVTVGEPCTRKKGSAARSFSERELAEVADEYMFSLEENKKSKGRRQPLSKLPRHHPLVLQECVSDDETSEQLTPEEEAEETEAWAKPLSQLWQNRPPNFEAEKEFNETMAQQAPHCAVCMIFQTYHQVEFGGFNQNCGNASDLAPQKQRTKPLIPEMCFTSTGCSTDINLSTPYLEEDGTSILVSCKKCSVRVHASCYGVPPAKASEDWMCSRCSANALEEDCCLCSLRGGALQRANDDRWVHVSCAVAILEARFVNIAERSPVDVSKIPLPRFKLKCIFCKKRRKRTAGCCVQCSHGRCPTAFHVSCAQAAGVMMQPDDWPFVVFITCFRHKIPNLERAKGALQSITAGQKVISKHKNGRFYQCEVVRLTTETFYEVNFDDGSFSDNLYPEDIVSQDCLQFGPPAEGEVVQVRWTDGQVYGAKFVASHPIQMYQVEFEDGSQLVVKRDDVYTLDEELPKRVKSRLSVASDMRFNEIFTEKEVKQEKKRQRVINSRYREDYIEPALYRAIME
Six1-Eya2 inh: blocks human Six1 binding to Eya2; Q15475+O00167; AlphaScreen GST-Six1/His-Eya2 binding, biochemical; hits give low values; actives 0.56% (n = 360,000); activity change, % (no concentration beside the values); in the data active = activity change below about -65%; inconclusive = mostly about -30% to -63%; also: % is scaled to controls: 0 for no effect and ±100 for the full control effect
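Six1/Eya2 binding was read as AlphaScreen signal after compounds were pinned into GST-Six1 plus His-tagged Eya2 (5X stock 250/500 nM) in pH 8.0 Tris/NaCl/TCEP buffer, beads added, then incubated 1 h, 37 C, dark.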
G9a inh: G9a (human) methyltransferase inhibition. G9a H3K9 monomethylation, AlphaScreen, 2 h. Potency, µM (titrated, usually from 102 µM), for inactives: at the top dose activity, negative = inhibition, hits mostly inhibitors. actives 8.8% (n = 350,000). AID 504332; also: potency is read from the fitted curve at half-maximal effect; % is scaled to controls: 0 for no effect and ±100 for the full control effect; nearly all actives have a fitted effect of over 75% in size
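Compounds were preincubated with 20 nM G9a for 15 min, after which biotinylated H3K9 peptide (500 nM) and SAM (20 uM) started a 2 h room-temperature reaction. Monomethylated product was quantified by antibody-based AlphaScreen chemiluminescence.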
An asterisk follows results filed as active; ? = inconclusive; . = no result given; [ ] = another dose, or the depositor's remark. Shown are actives, neighbours in structure and some others; about 10% of the full set was active somewhere. Unless noted, calls follow the shape of the dose curve; as a rule, active = well fitted inhibition curve with a large enough effect; inconclusive = small, poorly fitted or top-dose-only effect; inactive = no such curve, though single readings can be large or run the other way.

SMILES	HP1b binding inh	BAZ2B inh	CtBP-E1A blk	JMJD2A Tudor	Six1-Eya2 inh	G9a inh
COc1ccc(N2CCN(C(=O)CCS(=O)(=O)c3ccc(C)cc3)CC2)cc1	-12.4%	?	-3.2	-27.9%	-6.3	50.1µM*
CCN(N=Nc1cccc([N+](=O)[O-])c1)c1cccc([N+](=O)[O-])c1	-33.5%	?	?	?	?	?
O=S1(=O)N=C(c2ccccc2)c2ccccc21	-8.6%	.	-3.1	-14.9%	2.0	.
COc1ccc(-n2c(C)cc(C(=O)Cn3c(NCCO)nc4ccccc43)c2C)cc1	?	50.1µM*	-17.4	?	-11.3	50.1µM*
Cc1ccc(SCC(=O)c2ccc(CC(=O)O)s2)cc1	4.5%	50.1µM*	-2.5	?	-16.1	.
COCCNc1nnc(SCC(=O)c2cc(C)n(C3CC3)c2C)s1	.	.	-0.7	.	-1.6	.
CCOC(=O)c1c(N2C(=O)CC(Sc3ccccc3C(=O)O)C2=O)sc2c1CCCC2 (stereo not given)	7.7%	50.1µM*	-11.1	?	-27.8	.
O=C(NCCCN1CCCC1=O)c1ccc2c(=O)n(-c3ccccc3F)c(=S)[nH]c2c1	29.3%	?	2.4	?	-0.1	25.1µM*
COc1ccc(Cl)cc1NC(=O)c1c(NCc2sccc2C)sc2c1CCCC2	?	44.7µM*	.	50.1µM*	.	2.82µM*
O=C(O)CCC(=O)Nc1sc2c(c1C(=O)Nc1cccc3ccccc13)CCCCC2	-5.1%	?	7.0	?	-8.6	22.4µM*
CC1CCN(C(=O)C(C)NCc2ccc(F)cc2)CC1 (stereo not given)	20.0%	50.1µM*	11.8	10µM*	-4.3	7.08µM*
O=C(CSc1ncccn1)NN=C1CCCCCCC1	32.9%	-6.7%	-0.3	0.8%	7.2	7.5%[59 µM]
CC1(C)CC(=O)C2=C(C1)NC1=C(C(=O)c3ccccc31)C2c1ccc(Cl)cc1 (stereo not given)	?	11.2µM*	-25.5	15.8µM*	?	?
Cc1cc(C)c(OCCCn2ccnc2)c(C)c1	25.0%	?	1.7	-24.3%	1.8	-12.1%[59 µM]
CCN1C(=O)CC(Sc2ccccc2C(=O)O)C1=O (stereo not given)	17.1%	?	7.5	-13.2%	3.1	?
CCOc1ccc(C(=O)CCN2CCCCCC2)cc1	27.5%	0.2%	5.5	-9.4%	2.9	5.01µM*
CC(C)(C)C1CCc2c(sc(NC(=O)c3cccc(Cl)c3)c2C(=O)NCc2ccco2)C1 (stereo not given)	29.9%	1.7%	.	6.6%	.	-3.6%[59 µM]
Cc1cc2oc(C(=O)Nc3sc4c(c3C(=O)NCc3ccccc3)CCCC4)cc(=O)c2cc1C	9.2%	-1.3%	.	-13.5%	.	-4.8%[59 µM]
CC(c1nc2ccccc2c(=O)[nH]1)N1CCN(C)CC1 (stereo not given)	?	9.5%	8.1	70.8µM*	4.9	?
O=C(O)c1ccc(NS(=O)(=O)c2cccc(C(=O)Nc3ccc(Br)cc3)c2)cc1	39.2%	7.4%	-22.2	-13.6%	?	20.4%[0.501 µM]
COc1ccc(CC(=O)OCC(=O)NCc2ccccc2Cl)cc1OC	34.3%	-1.9%	10.7	4.8%	6.1	-3.3%
Cc1ccc(NC(=O)c2ccc(Cl)c(N3C(=O)C=CC3=O)c2)cc1	?	22.4µM*	-7.5	7.94µM*	2.3	-39.9%[0.501 µM]
Cc1cccc(NC(=O)c2cc3c(=O)n4cccc(C)c4nc3s2)c1C	25.8%	2.5%	.	-17.4%	.	5.2%[59 µM]
Cc1ccc(N=Cc2ccc(O)cc2O)cc1F	18.3%	-35.1%	0.3	-20.7%	-6.5	10µM*
C=CCn1c(COc2cccc3ccc(C)nc23)nnc1SCC(=O)O	33.3%	1.6%	-8.1	28.2µM*	1.9	-36.1%[59 µM]
SMILES	HP1b binding inh	BAZ2B inh	CtBP-E1A blk	JMJD2A Tudor	Six1-Eya2 inh	G9a inh
CCC(C)NC(=O)C1=CCN(S(=O)(=O)c2ccc(C)cc2)CC1 (stereo not given)	5.6%	-0.1%	9.9	-11.6%	-0.4	50.1µM*
CC(=O)C1=C(C)NC(SCC(N)=O)=C(C#N)C1CC(C)C (stereo not given)	-35.7%	-14.7%	2.1	22.4µM*	7.7	7.08µM*
CC(=O)c1ccc(NC(=O)c2ccccc2Sc2ncnc3sc(C)c(C)c23)cc1	19.7%	-36.4%	-5.9	-20.8%	0.2	31.6µM*
O=C(Nc1cc(Cl)ccc1N1CCOCC1)c1ccc(Br)o1	21.5%	?	4.2	-3.5%	-7.9	25.1µM*
CCc1nccn1S(=O)(=O)c1ccc(C)c(C)c1	27.7%	8.0%	-0.8	-13.6%	10.0	44.7µM*
O=C(CN1CCOCCOCCN(CC(=O)Nc2ccccc2)CCOCC1)Nc1ccccc1	43.4%	-4.3%	6.3	-5.6%	2.4	31.6µM*
O=[N+]([O-])c1cccc(-c2ncc3ccccn23)c1	-14.6%	?	-12.9	-29.9%	-0.2	-41.6%
Cn1cc(SCC(=O)Nc2nccs2)c2ccccc21	14.8%	-1.9%	-5.2	-24.3%	0.0	6.0%[59 µM]
CCn1cc(C(=O)N(C)CC(OC)OC)c(=O)c2cc(S(=O)(=O)N3CCOCC3)ccc21	6.7%[57 µM]	0.4%	.	-6.6%	1.2	46.6%
CC[n+]1c(/C=C(\C)Nc2ccccc2)sc2ccccc21	23.7%	50.1µM*	1.0	-24.1%	-22.7	?
CCC[n+]1cn(/C(C(=S)Nc2cccc(Cl)c2C)=C(/[O-])c2ccc(OC)c(OC)c2)c2ccccc21	-18.6%	?	-20.5	?	-1.7	39.8µM*
O=C(CN1C(=O)N/C(=C\c2ccccc2OCc2ccc(C(=O)O)cc2)C1=O)Nc1ccc(F)cc1	?	70.8µM*	-11.4	-32.9%	-11.6	24.2%
CCCCCC(=O)N1CC2(CC(c3cccc(NC(=O)[C@@H]4CCC(=O)N4)c3)=NO2)C[C@@H]1C(N)=O (stereo not given in full)	13.4%	1.2%	4.8	-24.5%	5.0	-0.2%[12.7 µM]
COc1ccc(-c2noc(CNC(=O)COc3cccc(C)c3C)n2)cc1	53.3%	2.0%	.	-5.2%	.	-0.5%[59 µM]
CCOc1ccc(C(c2c(O)cc(C)n(CCOC)c2=O)N2CCN(c3ccccc3)CC2)cc1 (stereo not given)	10.9%[57 µM]	1.4%	.	?	.	?
Cc1ccc(S(=O)(=O)CCC(=O)OCC(=O)N2CCN(S(=O)(=O)c3ccccc3)CC2)cc1	35.3%	8.5%	12.8	-16.4%	-4.5	50.1µM*
Cc1cc2c(s1)c1cnn(Cc3c(F)cccc3C(F)(F)F)c(=O)c1n2C	.	.	.	-16.4%	.	.
O=C(Nc1cccc(Cl)c1)c1cc(N=Nc2ccc([N+](=O)[O-])cc2Cl)ccc1O	?	2.82µM*	.	4.47µM*	-27.7	2.82µM*
CC(=O)Nc1cc(NC(C)=O)cc(C(=O)OCC(=O)c2ccc3c(c2)OCO3)c1	21.8%	-26.6%	3.1	-24.8%	14.9	10µM*
Cc1ccc(NC(=O)CC(NCC2CCCO2)C(=O)O)cc1C (stereo not given)	12.4%	-29.6%	1.1	-12.6%	6.6	2.24µM*
CC1(C)Cc2c(c(N3CCOCC3)nc3sc4c(NCc5ccco5)nnnc4c23)CS1	9.9%	-32.4%	-12.7	-8.0%	-21.4	17.8µM*
COC(=O)Nc1ccc(S(=O)(=O)N2CCCC(C(=O)O)C2)cc1 (stereo not given)	12.6%	-24.7%	-7.4	-5.7%	-11.3	-27.2%
